For assay [1] the following is noted: Ebola virus entry assay, green fluorescence channel.
For assay [2] the following is noted: Ebola virus entry assay, blue channel fluorescence.
The conditions of assay [3]: Ebola virus entry assay, green fluorescence channel. This is another data set of the same source.
For assay [4] the following is noted: Ebola virus entry assay, ratio channel readout.
For assay [5] the following is noted: Ebola virus entry assay, blue channel fluorescence. This is another data set of the same source.
The conditions of assay [6]: Ebola virus entry assay, ratio channel.
For assay [7] the following is noted: Ebola virus entry assay, reporter ratio channel; AC50: Channel type: primary unless noted; outcome: Channel type: primary unless noted.
The conditions of assay [8]: Ebola virus entry assay, blue channel (ratio component).
The conditions of assay [9]: Ebola virus entry reporter assay, green channel fluorescence.
The conditions of assay [10]: Ebola virus entry cell assay, ratio channel.
The conditions of assay [11]: Ebola virus entry assay, blue channel fluorescence. The source holds these as a separate data set.
For assay [12] the following is noted: Ebola virus entry assay, green channel fluorescence.
The nature of assay [13]: qHTS profiling of the MIPE4 collection as inhibitors of Plasmodium falciparum (3D7) proliferation (AID 743344).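 Further: scaled between DMSO vehicle wells and 0.29 µM artemisinin as full inhibition.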 The following applies: P. falciparum 3D7 in erythrocytes, SYBR Green DNA fluorescence, 72 h; at 28.5 µM (top of the series) unless noted. The gist of the method: (§1)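 Parasite DNA was quantified by SYBR Green I fluorescence (ex 485, em 535 nm) after overnight lysis in saponin/Triton buffer at room temperature. Cultures at 0.3% parasitemia and 2.5% hematocrit were first exposed to compound for 72 h at 37 C; signals were normalised to artemisinin (0.29 uM) and vehicle wells.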
For orientation: qHTS replaces the single test concentration by a dilution series.

The nature of assay [14]: qHTS profiling of the MIPE4 collection as inhibitors of Plasmodium falciparum (DD2) proliferation (AID 743345). The following applies: P. falciparum Dd2 in erythrocytes, SYBR Green DNA, 72 h; at 28.5 µM (top of the series) unless noted. Put shortly:
as §1

Assay [15] in a line: qHTS profiling of the MIPE4 collection as inhibitors of Plasmodium falciparum (HB3) proliferation (AID 743347).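 Further: plate controls were DMSO vehicle wells for no effect and artemisinin wells for full effect.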 The following applies: P. falciparum HB3 in erythrocytes, SYBR Green DNA, 72 h; at 28.5 µM (top of the series) unless noted. Put shortly: as §1

For some of these results: Measured potencies and affinities stand elsewhere. More than one record can exist for a structure, and the calls need not agree. Active and inactive are the calls of the source.
Wherever efficacy is given: 0% is about no effect.

Turning to `CCC(COC(=O)c1cc(OC)c(OC)c(OC)c1)(c1ccccc1)N(C)C` (configuration not stated), the efficacy in assay [1] was 72.4% (inactive). The call in [2], in assay [3], in assay [4], in [5], in [8] and in assay [9] was inactive. In [10], the outcome was inactive. Moreover, the AC50 in [6] and in assay [7] was 17.8 µM (active) throughout.
With `CC/C(=C(\c1ccccc1)c1ccc(OCCN(C)C)cc1)c1ccccc1`, the efficacy in [1] is -205% (inactive). Moreover, the AC50 is 1.12 µM (active) in assay [2]; 1.26 µM (active) in assay [4]; 1.41 µM (active) in assay [5]; 1.12 µM (active) in assay [6]; 1.12 µM (active) in [7]; 1.26 µM (active) in [10]. Also, the call in [3] was inactive. The outcome in assay [7] was “inactive [Channel type: confirmation]”.
With `O=C1CCc2cc(OCCCCc3nnnn3C3CCCCC3)ccc2N1`, the efficacy in assay [1] was 80.2% (inactive). Further, the result in assay [2], in assay [3], in assay [4], in assay [5], in assay [6] and in assay [11] was inactive. Besides, the outcome in assay [7], in [8] and in assay [10] was inactive.
On to `N=C(N)c1ccc(OCCCCCOc2ccc(C(=N)N)cc2)cc1`, for which, in [1], the efficacy is 22.7% (inactive). The call in assay [2], in assay [3], in assay [4], in assay [5], in assay [6] and in assay [11] was inactive. For the same molecule, the result in [7], in assay [8] and in assay [10] was inactive.
Regarding `CN1CCC[C@@H]1Cc1c[nH]c2ccc(CCS(=O)(=O)c3ccccc3)cc12`, the efficacy in assay [1] was 20.7% (inactive). Besides, the outcome in assay [2], in assay [3], in assay [4], in assay [12] and in assay [10] was inactive. Further, the AC50 in assay [5], in assay [6] and in assay [7] was 25.1 µM (active) in each case.
`COC(=O)CCc1ccc(OCC(O)CNC(C)C)cc1` (configuration not stated): in [1], the efficacy was 35.4% (inactive). The molecule was classed as inactive in assay [2], in assay [3], in assay [4], in [6], in assay [11] and in assay [8]. For the same molecule, the result in assay [10] was inactive. Moreover, the AC50 is 22.4 µM (active) in assay [5] and 31.6 µM (active) in [7].
Turning to `Cc1nc2n(c(=O)c1CCN1CCC(c3noc4cc(F)ccc34)CC1)CCCC2`, the parasite growth, % of DMSO control in assay [13] amounted to 38.3%. For the same molecule, in assay [14], the parasite growth remaining, % of DMSO control (lower = more inhibition) came out at 70.5%. In assay [15], this molecule had a growth, % of control of 60.5%. For the same molecule, in [1], the efficacy is 54.5% (inactive). Further, the outcome in assay [2], in [3], in [4], in assay [5], in assay [6] and in [11] was inactive. Also, the outcome in assay [7], in assay [8] and in assay [10] was inactive.
For `C[C@@H](NCCCc1cccc(C(F)(F)F)c1)c1cccc2ccccc12`, the efficacy in [1] is -223% (inactive). In addition, the outcome in assay [2], in assay [3] and in assay [4] was inactive. The AC50 in assay [5] is 3.98 µM (active); in assay [6] it was 3.55 µM (active); in [7], 3.55 µM (active); in assay [10] it was 12.6 µM (active).
Turning to `O[C@@H](CNC[C@H](O)[C@H]1CCc2cc(F)ccc2O1)[C@@H]1CCc2cc(F)ccc2O1`, the efficacy in assay [1] is -189% (inactive). The AC50 in assay [2] is 11.2 µM (active); in assay [5], 7.94 µM (active); in assay [6] it was 3.55 µM (active); in [7], 3.55 µM (active); in assay [10] it was 5.01 µM (active). Further, the molecule was called inactive in assay [3] and in assay [4].
For the molecule `C[C@@H](O[C@H]1OCCN(Cc2n[nH]c(=O)[nH]2)[C@H]1c1ccc(F)cc1)c1cc(C(F)(F)F)cc(C(F)(F)F)c1`, the efficacy in assay [1] was 67.5% (inactive). Further, the molecule was classed as inactive in assay [2], in [3], in assay [4] and in assay [10]. In addition, the AC50 in [5], in [6] and in assay [7] was 28.2 µM (active) each time.
With `COC(=O)[C@H]1[C@H]2C[C@@H]3c4[nH]c5cc(OC)ccc5c4CCN3C[C@H]2C[C@@H](OC(=O)c2cc(OC)c(OC)c(OC)c2)[C@@H]1OC`, the efficacy in assay [1] is 32.6% (inactive). Also, the result in assay [2], in [3], in assay [4], in [9] and in [10] was inactive. For the same molecule, the AC50 is 31.6 µM (active) in assay [5], 25.1 µM (active) in assay [6] and 25.1 µM (active) in assay [7].
On to `CC[C@@H]([C@H](C)O)n1ncn(-c2ccc(N3CCN(c4ccc(OC[C@@H]5CO[C@@](Cn6cncn6)(c6ccc(F)cc6F)C5)cc4)CC3)cc2)c1=O`, for which the efficacy in assay [1] was 27.6% (inactive). The half-maximal activity concentration (AC50) in assay [2] is 10 µM (active); in assay [5], 4.47 µM (active); in assay [6] it was 3.98 µM (active); in assay [7], 3.98 µM (active); in assay [10], 8.91 µM (active). The result in assay [3] and in assay [4] was inactive.

Broadly, the AC50 is the midpoint of the concentration-response curve, whichever way the signal moves.

The values are drawn from PubChem BioAssay (NCATS).
